Screening data deposited in PubChem by Broad Institute.
These entries were drawn from the full list.
aSyn 5UTR act: Activators via SNCA 5'UTR binding, MLPCN; alpha-synuclein 5'UTR reporter, activators screen; activity score, % (tested at 7.5 µM), hits read low; actives 7.1% (n = 300,000); in the data active = activity score below about -60%
Of the large screens only hits and unclear results are named; the others gave an inactive call.

Cc1cc(C)cc(C(=O)NC(=S)Nc2ccc(-c3cc4ccccc4oc3=O)cc2)c1	none
CC(=O)C1C(=O)c2c(cccc2[N+](=O)[O-])C1=Nc1ccccc1C (stereo not drawn)	aSyn 5UTR act -73.1
FC(F)Oc1ccccc1/C=N/Nc1nc2ccccc2o1	aSyn 5UTR act -165.2
Cc1cc(C(=O)N/N=C/c2ccc([N+](=O)[O-])s2)n[nH]1	none
CCn1c(C)cc(/C=C2/SC(=S)NC2=O)c1C	aSyn 5UTR act -67.1
COc1ccc(/C=C/C(=O)c2ccccn2)cc1	aSyn 5UTR act -98
O=C(Nc1ccc(O)cc1)c1cc2n(n1)C(C(F)(F)F)CC(c1ccco1)N2 (stereo not drawn)	aSyn 5UTR act -66
COC(=O)C1CCN(C(=O)/C=C/c2ccc3c(c2)OCO3)CC1	aSyn 5UTR act -66
CC1CCc2c(C(=O)NCc3ccccn3)csc2C1 (stereo not drawn)	aSyn 5UTR act -84.0
Cc1cccc(-n2ncc3c(N4CC(C)CC(C)C4)ncnc32)c1 (stereo not drawn)	aSyn 5UTR act -109
COc1ccc(C2=Nn3c(nnc3-c3ccccn3)SC2)cc1OC	none
CCOc1ccc(NC(=O)NC(=O)N(C)S(=O)(=O)c2ccc(C)cc2)cc1	aSyn 5UTR act -81.6
OC1CCCN(CC(O)COc2ccc(-c3ccccc3)cc2)C1 (stereo not drawn)	aSyn 5UTR act -74
O=c1[nH]cnc2sc(-c3ccccc3)cc12	aSyn 5UTR act -85.5
CCOC(=O)c1sc(NC(=O)Nc2ccc(Cl)cc2)nc1C	aSyn 5UTR act -175.1
COc1cc2c(cc1OC)C(c1ccc(Br)cc1)NCC2 (stereo not drawn)	none
Cc1cccc(-n2c(N)cc(=O)[nH]c2=S)c1	aSyn 5UTR act -214.5
Cc1sc(NC(=O)C2CCCCC2)c(C#N)c1-c1ccccc1	aSyn 5UTR act -237.3
CN(C)c1ncnc2c1ncn2C1OC(CO)C(O)C1O (stereo not drawn)	none
Cc1nc2cc(NC(=O)Nc3nccs3)ccc2n1C	aSyn 5UTR act -99
CCc1ccc2nc3nc(C)cc(C)c3c(N)c2c1	aSyn 5UTR act -391.4
CC1CCC/C(=N/Nc2nc3ccccc3s2)C1 (stereo not drawn)	aSyn 5UTR act -134
Cc1cccc(C(=O)O/N=C(\N)c2ccc(Br)cc2)c1	aSyn 5UTR act -211
CCc1cc2cc(C(=O)Nc3ccc(F)cc3)sc2s1	aSyn 5UTR act -150
Cc1cccc(C)c1NS(=O)(=O)c1ccc(-c2cnc(C3CC3)o2)cc1	none
CCc1ccccc1NC(=O)c1cnc2scc(C)n2c1=O	aSyn 5UTR act -99
COc1ccc(Nc2nc(N)c(C(=O)c3ccc(F)cc3)s2)cc1	none
O=c1cc(-c2cccs2)oc2ccc(Cl)cc12	aSyn 5UTR act -177.6
COc1ccc(-c2nc(C#N)c(NCCc3ccccc3)o2)cc1OC	aSyn 5UTR act -142
CC(C)(CNC(=O)c1ccc(-c2ccccc2Cl)o1)N1CCOCC1	aSyn 5UTR act -124
O=C1NCCC/C1=N/Nc1cc(F)ccc1F	aSyn 5UTR act -113
Cc1ccc(-c2nc(C(=O)NCCCN3CCOCC3)cc3c2[nH]c2ccccc23)cc1	aSyn 5UTR act -64.5
Cc1ccc2oc(C(=O)NCCCN3CCOCC3)c(C)c2c1	aSyn 5UTR act -95.4
COc1ccc(-c2cn3c(C)c(C(=O)NC(C)(C)C)sc3n2)cc1	aSyn 5UTR act -229.2
CCN(CC)C(=O)c1cc2sc3ccccc3c2s1	aSyn 5UTR act -134
CC1(C)Oc2ccc(NC(=O)c3ccco3)cc2O1	aSyn 5UTR act -168
CN(/N=C/c1cccnc1)c1cnc2ccccc2n1	aSyn 5UTR act -139
Cc1ccc2[nH]c(-c3ccccc3)cc(=O)c2c1	none
CC(=O)Nc1cccc(C(=O)/C=C/c2ccc(C)cc2)c1	aSyn 5UTR act -123
Cc1cccc(NC(=O)C(=O)NCc2ccccn2)c1	aSyn 5UTR act -70.4
O=C(CCC(=O)c1ccc[nH]1)c1ccc(Cl)cc1	aSyn 5UTR act -116
O=C(CC(Nc1ccccc1Cl)C(=O)OCC(=O)c1cccs1)c1ccccc1 (stereo not drawn)	aSyn 5UTR act -118.5
CC(=O)Nc1ccc(Nc2c3c4c(cccc4n(C)c2=O)C(=O)c2ccccc2-3)cc1	none
Cn1c(COc2ccc(F)cc2)nc2ccccc21	aSyn 5UTR act -121
COc1ccc(C(=O)Nc2cc(OC)c(Cl)cc2OC)cc1	aSyn 5UTR act -120
CS(=O)(=O)c1ccc(C(=O)Nc2ccc(-c3nc4ccccc4[nH]3)cc2)cc1	aSyn 5UTR act -67
c1ccc(-c2ccc(-c3[nH]ncc3CN3CCC(N4CCSCC4)CC3)cc2)cc1	aSyn 5UTR act -143
N#CCCN1CCN(C(=S)c2ccc(-c3ccc(Cl)cc3)o2)CC1	aSyn 5UTR act -88
COC(=O)c1ccc(NC(=O)c2ccc3nsnc3c2)cc1	aSyn 5UTR act -111
Cc1c(C(=O)Nc2ccccc2[N+](=O)[O-])csc1-c1ccccc1	aSyn 5UTR act -142.5
c1ccc(Oc2ccc3ccccc3n2)cc1	aSyn 5UTR act -129
N#C/C(=C/c1ccc(N2CCCCCC2)o1)c1ccc(F)cc1	aSyn 5UTR act -111
Cc1cc(C)cc(NC(=O)CSc2nnc(-c3ccccc3Br)o2)c1	aSyn 5UTR act -67
O=C(Nc1ccc(Nc2ccccc2)cc1)c1ccccc1	aSyn 5UTR act -176.5
O=C(CSc1nnc(-c2cccnc2)o1)Nc1ccccn1	aSyn 5UTR act -147
CCOc1ccc(C(=O)NC(Cc2ccccc2)C(=O)OC)cc1 (stereo not drawn)	aSyn 5UTR act -103.9
COc1ccc(Cl)cc1C(=O)O/N=C(\N)c1ccc(Cl)cc1	aSyn 5UTR act -267
O/C(=C\c1ccc2ccccc2n1)c1ccncc1	aSyn 5UTR act -68.9
Cc1ccccc1-c1nnn(Cc2ccc(F)cc2Cl)n1	aSyn 5UTR act -86
Cc1ccc(O)c(NC(=O)c2cc(-c3ccc(F)cc3)on2)c1	aSyn 5UTR act -147
Cn1c(NNC(=O)c2ccccc2F)cc(=O)n(C)c1=O	none
Cc1ccccc1-c1nc(-c2ccc(NC(=O)c3cccs3)cc2)no1	aSyn 5UTR act -187
COc1cc(-c2nc3ccc(N4CCN(C)CC4)cc3[nH]2)cc(OC)c1OC	aSyn 5UTR act -102
O=C(Nc1ccc(-c2nc3ccccc3[nH]2)cc1)c1ccco1	aSyn 5UTR act -133
Cc1sc(NC(=O)c2ccc(=O)n(C)n2)nc1-c1ccccc1	aSyn 5UTR act -95.3
Cc1ccccc1NC(=O)C(=O)Nc1ccccc1C	aSyn 5UTR act -142.8
Cc1ccc(NC2(C#N)C(=O)Nc3ccccc32)cc1C (stereo not drawn)	aSyn 5UTR act -89.1
CC(=O)OCC1OC(n2cc(F)c(=O)[nH]c2=O)C(OC(C)=O)C1OC(C)=O (stereo not drawn)	aSyn 5UTR act -181
CCN(CC)c1ccc(NC(=O)c2cccnc2)cc1	aSyn 5UTR act -67
Cc1ccc(N=Nc2c(O)ccc3n[nH]nc23)cc1	aSyn 5UTR act -196
COc1ccccc1NC(=O)c1c[nH]c2ccccc12	aSyn 5UTR act -78
Cc1cc(C(=O)Cn2cnc3ccccc3c2=O)c(C)n1C1CC1	aSyn 5UTR act -109
Cc1cnn(C(=S)NCCc2ccccc2)c1	aSyn 5UTR act -136
CN(C(=O)c1cccc(N2C(=O)C3C4C=CC(C4)C3C2=O)c1)C1CCCCC1 (stereo not drawn)	aSyn 5UTR act -102
CCS(=O)(=O)N1Cc2ccccc2CC1C(=O)Nc1ncc(C)s1 (stereo not drawn)	aSyn 5UTR act -126
Cc1cc(NCCN2CCOCC2)n2ncc(-c3ccccc3)c2n1	aSyn 5UTR act -61.9
Cc1ccc(NC(=O)n2ncc3c(C)cccc32)c(C)c1	aSyn 5UTR act -108
Cc1ccccc1C(=O)Nn1cnc2ccccc2c1=O	aSyn 5UTR act -78.9
Cc1ccc(/C=C/C(=O)c2ccc(N3CCOCC3)cc2)s1	aSyn 5UTR act -133.2
